This note sets out measurements from PubChem BioAssay.

Activity calls are given as the source filed them.

For test [1], the target named is Albumin (Bos taurus) (UniProt P02769). Nature of the test: compounds binding labelled BSA control protein – biochemical, small-molecule microarray, Alexa647 label, 635/667 nm fluorescence, artefact control for SMM control protein annotation, profiling panel (AID 1118).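 Also: score merges 667 nm emission intensity and signal-to-noise per printed compound spot.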 The note with it: BSA-A647 binding, fluorescence 635 nm, higher = more signal.
Test [2] is described as follows: probe aXIP binding to arrayed compounds – biochemical, NeuroSMM set, 635/667 nm fluorescence, primary screen (AID 1119).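 Also: probe is the protein aXip251-270 applied at 1 µg/mL to compound-printed slides; binding of probe to printed compounds measured as 667 nm fluorescence plus signal to noise.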 Conditions: small-molecule microarray, higher = more signal, called active from +8 up or from −8 down.
A short description of test [3]: probe aNOTCH3 binding on compound microarray – biochemical, small-molecule microarray, 635/667 nm fluorescence, primary screen (AID 1120).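 Also: probe is a biotin-tagged antibody raised against NOTCH3 rather than NOTCH3 protein; score merges spot fluorescence near 667 nm with spot signal to noise.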 Conditions: higher = more signal.
A short description of test [4]: probe aNOTCH2 binding on compound microarray – biochemical, small-molecule microarray, 635/667 nm fluorescence, primary screen (AID 1121).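 Also: score merges feature fluorescence read at 667 nm with its signal to noise.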 Conditions: higher = more signal.
In test [5] the target is Carbonic anhydrase 2 (Homo sapiens) (UniProt P00918). Nature of the test: compounds binding carbonic anhydrase 2 – biochemical, small-molecule microarray, Alexa647-labelled CAII, profiling panel (AID 1122). Conditions: CAII-A647 binding fluorescence, higher = more signal.
The nature of test [6]: COS7 lysate on small-molecule microarray, probe aHis, 635 nm (AID 1123).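 Also: z-score combines 667nm fluorescence intensity with signal-to-noise per printed compound spot.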 The note with it: COS7 cell lysate, fluorescence, higher = more signal.
The nature of test [7]: probe aLAP1 signal on lysate-treated microarray – cell lysate, small-molecule microarray, COS7 lysate, primary screen (AID 1124).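 Also: lysate comes from COS7 cells expressing LAP1 and is applied at 0.3 µg/mL; score merges spot fluorescence near 667 nm with signal-to-noise over triplicate slides.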 Conditions: probe aLAP1, fluorescence, higher = more signal.
The test system of test [8] is Sam68 (KHDRBS1). Briefly: compounds binding KHDRBS1 protein – biochemical, small-molecule microarray, 635 nm fluorescence, primary screen (AID 1125).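 Also: score merges 667 nm channel intensity with signal to noise over triplicate slides.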 Conditions: higher = more signal.
Test [9] concerns Chordin-like protein 2 (CHRDL2). Briefly: compounds binding chordin-like 2 – biochemical, small-molecule microarray, 635 nm fluorescence, primary screen (AID 1126).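 Also: printed compound slides probed with Chrdl2 protein at 4 µg/mL for 1 h at 4 C; score merges 667 nm emission intensity with signal to noise over three replicate slides.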 The note with it: fluorescence 635 nm, higher = more signal.
Test [10] has as its target Concanavalin-A (Canavalia ensiformis) (UniProt P02866). Briefly: compounds binding concanavalin A lectin – biochemical, small-molecule microarray, Alexa647 label, 635 nm, artefact control for SMM control protein annotation, primary screen (AID 1127).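 Also: z combines 667 nm emission intensity with signal-to-noise across three replicate slides.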 The note with it: ConA-A647 binding fluorescence, higher = more signal.
Test [11] in a line: compounds binding Alexa647 anti-His antibody – biochemical, small-molecule microarray, 635 nm fluorescence, artefact control for SMM control protein annotation, primary screen (AID 1128).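 Also: score merges feature fluorescence with signal-to-noise for each printed compound spot.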 Conditions: higher = more signal.
In test [12] the test system is Human papillomavirus type 1a E7 protein (residues 1-88). Nature of the test: HPV1a E7 small-molecule binders, primary screen, biochemical, small-molecule microarray, residues 1-88, 635 nm (AID 1129). The note with it: small-molecule microarray binding, fluorescence 635 nm; higher = more signal.
In test [13] the target is Focal adhesion kinase 1 (Homo sapiens) (UniProt Q05397). Briefly: PTK2 protein binding on printed compound slides – biochemical, small-molecule microarray, 635/667 nm fluorescence, BSA, DTT, primary screen (AID 1130).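 Also: composite of spot emission at 667 nm and signal to noise over triplicate slides.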 Conditions: 635 nm fluorescence, higher = more signal.
Test [14] has as its system Fibrinogen (Alexa647-labelled). Briefly: Alexa647-fibrinogen binding to printed small molecules – biochemical, small-molecule microarray, 635/667 nm fluorescence, artefact control for SMM control-protein annotation, profiling panel (AID 1131).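 Also: z-score merges 667 nm fluorescence with per-spot signal-to-noise over triplicate slides.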 Conditions: fibrinogen-A647 binding fluorescence, higher = more signal.
Test [15] addresses Follistatin (Homo sapiens) (UniProt P19883). Nature of the test: FST protein binding to printed compounds – biochemical, small-molecule microarray, 635/667 nm fluorescence, primary screen (AID 1132). The note with it: 635 nm fluorescence, higher = more signal.
For test [16], the target named is Fibroblast growth factor 2 (Homo sapiens) (UniProt P09038). Briefly: basic fibroblast growth factor binding to printed compounds – biochemical, small-molecule microarray, 635/667 nm fluorescence, primary screen (AID 1133). Conditions: FGF2, fluorescence 635/667, higher = more signal.
A short description of test [17]: JC-1 mitochondrial potential readout, lung cancer cells – cell-based, A549, JC-1 fluorescence, basal, 24 h, 100 nL, profiling panel (AID 1138).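 Also: A549 lung adenocarcinoma cells under basal conditions with no added stimulus; test concentration not given here.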 The note with it: higher = more signal.
Test [18] deals with Lefty1. Briefly: Lefty1 protein binding to printed compounds – biochemical, small-molecule microarray, 635/667 nm fluorescence, primary screen (AID 1139). Conditions: fluorescence 635/667, higher = more signal.
Test [19] concerns wheat germ agglutinin (Triticum aestivum), Alexa647-labelled. Briefly: Alexa647-WGA lectin binding to printed small molecules – biochemical, small-molecule microarray, 635/667 nm fluorescence, artefact control for SMM control-protein annotation, profiling panel (AID 1140).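 Also: score merges 667 nm feature emission with signal to noise over triplicate slides.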 Conditions: WGA-A647 binding, 635 nm fluorescence, higher = more signal.
The target of test [20] is Luciferin 4-monooxygenase (Photinus pyralis) (UniProt P08659). Nature of the test: inhibition of purified Photinus pyralis luciferase – biochemical, luminescence, purified enzyme, 2006 set, primary screen (AID 1141).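 Also: cell-free assay with purified firefly luciferase at 100 ng per well in PBS; test concentration not given here.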 The note with it: purified firefly luciferase, SteadyGlo luminescence, 30 min; higher = more signal, called active from +8 up or from −8 down.
Chain of Luciferin 4-monooxygenase (Photinus pyralis) (P08659 whole entry, looked up): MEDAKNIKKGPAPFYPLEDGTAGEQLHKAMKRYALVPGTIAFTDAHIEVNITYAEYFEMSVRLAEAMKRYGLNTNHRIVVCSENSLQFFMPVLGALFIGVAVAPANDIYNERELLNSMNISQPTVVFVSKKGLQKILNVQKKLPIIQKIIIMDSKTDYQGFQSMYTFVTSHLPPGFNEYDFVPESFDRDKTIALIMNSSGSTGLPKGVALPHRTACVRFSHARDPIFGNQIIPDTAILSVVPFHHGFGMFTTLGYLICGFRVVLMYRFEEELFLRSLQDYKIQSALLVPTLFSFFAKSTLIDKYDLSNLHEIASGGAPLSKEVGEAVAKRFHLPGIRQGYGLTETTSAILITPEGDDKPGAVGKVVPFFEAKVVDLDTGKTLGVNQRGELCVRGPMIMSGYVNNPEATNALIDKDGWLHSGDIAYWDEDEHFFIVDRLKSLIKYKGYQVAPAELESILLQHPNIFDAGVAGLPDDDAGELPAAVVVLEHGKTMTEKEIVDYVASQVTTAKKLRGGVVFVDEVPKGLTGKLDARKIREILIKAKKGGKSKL

Chain of Follistatin (Homo sapiens) (P19883 whole entry, looked up): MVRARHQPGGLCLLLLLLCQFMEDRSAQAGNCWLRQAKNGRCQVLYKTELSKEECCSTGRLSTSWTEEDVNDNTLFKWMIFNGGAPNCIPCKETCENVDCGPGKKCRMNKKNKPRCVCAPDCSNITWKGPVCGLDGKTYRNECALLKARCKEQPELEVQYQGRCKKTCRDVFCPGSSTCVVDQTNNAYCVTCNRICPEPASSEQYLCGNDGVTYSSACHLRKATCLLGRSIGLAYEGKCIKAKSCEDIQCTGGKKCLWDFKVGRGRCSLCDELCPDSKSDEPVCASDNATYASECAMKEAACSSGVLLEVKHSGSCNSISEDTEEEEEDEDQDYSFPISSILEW
Chain of Concanavalin-A (Canavalia ensiformis) (P02866 whole entry, looked up): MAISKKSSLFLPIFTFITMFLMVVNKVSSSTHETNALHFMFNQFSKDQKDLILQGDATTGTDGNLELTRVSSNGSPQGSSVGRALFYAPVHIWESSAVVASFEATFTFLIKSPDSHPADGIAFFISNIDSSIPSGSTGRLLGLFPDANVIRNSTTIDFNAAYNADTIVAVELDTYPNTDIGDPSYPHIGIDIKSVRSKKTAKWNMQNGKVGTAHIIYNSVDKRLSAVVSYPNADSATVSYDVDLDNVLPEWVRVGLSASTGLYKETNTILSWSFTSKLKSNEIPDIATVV
Chain of Fibroblast growth factor 2 (Homo sapiens) (P09038 whole entry, looked up): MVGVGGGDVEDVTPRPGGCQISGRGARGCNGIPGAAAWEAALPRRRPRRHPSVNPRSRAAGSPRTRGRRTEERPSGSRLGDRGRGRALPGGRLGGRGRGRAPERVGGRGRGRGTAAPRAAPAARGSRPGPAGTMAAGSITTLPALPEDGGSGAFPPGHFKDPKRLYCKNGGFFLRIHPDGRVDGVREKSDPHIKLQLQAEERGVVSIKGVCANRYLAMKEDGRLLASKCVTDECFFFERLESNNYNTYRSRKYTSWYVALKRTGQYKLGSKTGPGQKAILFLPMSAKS
Chain of Albumin (Bos taurus) (P02769 whole entry, looked up): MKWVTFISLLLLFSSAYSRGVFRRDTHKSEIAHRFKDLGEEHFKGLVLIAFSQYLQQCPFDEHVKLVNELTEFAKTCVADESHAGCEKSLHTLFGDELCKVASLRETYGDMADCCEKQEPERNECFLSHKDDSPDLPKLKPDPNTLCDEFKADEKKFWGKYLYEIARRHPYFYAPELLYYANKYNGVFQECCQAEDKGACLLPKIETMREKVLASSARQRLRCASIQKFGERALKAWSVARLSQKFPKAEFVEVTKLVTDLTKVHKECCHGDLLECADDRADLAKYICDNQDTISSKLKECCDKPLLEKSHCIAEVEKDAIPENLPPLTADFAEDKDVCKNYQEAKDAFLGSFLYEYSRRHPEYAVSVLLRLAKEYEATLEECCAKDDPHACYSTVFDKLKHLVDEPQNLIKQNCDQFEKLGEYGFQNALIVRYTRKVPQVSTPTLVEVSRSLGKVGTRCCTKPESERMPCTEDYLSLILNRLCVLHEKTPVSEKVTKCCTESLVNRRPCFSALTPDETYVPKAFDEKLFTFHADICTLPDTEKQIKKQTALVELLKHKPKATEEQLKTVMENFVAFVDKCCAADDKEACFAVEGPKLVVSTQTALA
Chain of Focal adhesion kinase 1 (Homo sapiens) (Q05397 whole entry, looked up): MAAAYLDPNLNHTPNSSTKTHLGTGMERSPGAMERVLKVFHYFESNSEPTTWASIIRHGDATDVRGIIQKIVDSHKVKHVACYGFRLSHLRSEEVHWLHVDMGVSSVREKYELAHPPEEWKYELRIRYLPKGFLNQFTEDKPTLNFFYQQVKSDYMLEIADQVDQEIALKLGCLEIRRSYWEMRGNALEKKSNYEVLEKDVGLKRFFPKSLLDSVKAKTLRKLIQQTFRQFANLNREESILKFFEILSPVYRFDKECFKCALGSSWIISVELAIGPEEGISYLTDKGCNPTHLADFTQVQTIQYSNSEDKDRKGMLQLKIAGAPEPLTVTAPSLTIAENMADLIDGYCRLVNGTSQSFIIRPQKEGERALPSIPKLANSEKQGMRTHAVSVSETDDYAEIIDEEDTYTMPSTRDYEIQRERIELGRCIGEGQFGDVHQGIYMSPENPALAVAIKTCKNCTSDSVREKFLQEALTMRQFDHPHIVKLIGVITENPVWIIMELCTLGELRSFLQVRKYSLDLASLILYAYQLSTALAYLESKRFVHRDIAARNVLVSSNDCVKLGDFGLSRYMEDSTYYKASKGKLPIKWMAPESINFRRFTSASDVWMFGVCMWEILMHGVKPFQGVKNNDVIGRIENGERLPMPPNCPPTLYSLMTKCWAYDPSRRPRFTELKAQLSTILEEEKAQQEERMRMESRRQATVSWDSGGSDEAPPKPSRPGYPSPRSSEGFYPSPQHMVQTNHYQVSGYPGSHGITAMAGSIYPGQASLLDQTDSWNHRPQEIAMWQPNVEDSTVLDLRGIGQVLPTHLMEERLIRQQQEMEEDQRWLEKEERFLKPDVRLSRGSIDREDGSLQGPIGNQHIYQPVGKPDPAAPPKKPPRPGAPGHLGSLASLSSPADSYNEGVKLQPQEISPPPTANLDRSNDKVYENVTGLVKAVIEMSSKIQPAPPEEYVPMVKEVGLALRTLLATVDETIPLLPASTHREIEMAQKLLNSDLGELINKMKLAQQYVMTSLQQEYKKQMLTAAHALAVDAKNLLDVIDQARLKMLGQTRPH

In the case of `CC(C)[Si](C#C[Si](C(C)C)(C(C)C)C(C)C)(O[C@H](C)c1cn([C@H](C)c2ccccc2)nn1)C(C)C`, the composite z-score in test [1] is -0.0001; in test [3], -0.122; in test [4], -0.0632; in test [5] it was 0.66; in test [6], 0.386; in [7] it was -0.13. For the same compound, the composite z-score in test [8] stood at 1.16; in [9], 0.0747; in test [10] it was 0.927; in test [11] it was 0.467; in test [12] it was 0.796; in test [13] it was 0.768. Besides, the composite z-score in test [14] amounted to 0.179; in test [15] it was 0.465; in [16], 0.261; in [18], 0.751; in [19] it was 0.625. The composite Z-score in test [2] was -0.097 (inactive). The values for the z-score in [17] and in [20] were 1.8 and -1.4 (inactive), respectively.
Take `C=C(CCCC)/C(=C/C[C@@H](OC(=O)c1ccncc1)c1ccc(OCCO)cc1)c1cnc2ccccc2c1`: the composite z-score is 0.26 in [1]; 0.135 in [3]; -0.0859 in test [4]; 0.948 in test [5]; 0.814 in test [6]; 2.07 in test [7]. For the same compound, the composite z-score was 1.03 in [8]; 1.44 in [9]; 1.15 in [10]; 0.921 in [11]; 0.775 in [12]; -0.438 in [13]. In addition, the composite z-score in test [14] came out at 0.577; in test [15], 1.44; in test [16] it was 1.62; in test [18] it was 1.64; in test [19], 1.35. Moreover, the composite Z-score in [2] was -0.0966 (inactive). For the same compound, the results for the z-score in [17] and in test [20] were 0.985 and -2.3 (inactive), respectively.
Consider `CN1C=C(C(=O)OCCS(C)(=O)=O)C(C(=O)OCCS(C)(=O)=O)=CC(CCCO)=CC1c1cccs1` (stereo not given), for which the composite z-score in test [1] was -0.945; in [3], -0.132; in test [4], -0.0837; in test [5], -0.167; in [6], -0.12; in test [7] it was 0.0548. For the same compound, the composite z-score in [8] was 1.13; in test [9], 0.443; in [10], -0.508; in test [11], 0.478; in [12], 0.77; in [13] it was 0.275. The composite z-score was -0.463 in test [14]; 0.775 in test [15]; 0.371 in test [16]; 1.07 in [18]; -0.485 in test [19]. Further, the composite Z-score in [2] is 1.4 (inactive). In addition, the results for the z-score in [17] and in [20] were 3.12 and -1.52 (inactive), respectively.
Take `COCCOC(=O)N1C(=O)[C@@]2(c3cc(C#CCCO)ccc31)[C@H](c1ccccc1OCCO)N1[C@H](c3ccccc3)[C@H](c3ccccc3)OC(=O)[C@H]1[C@@H]2C(=O)NC[C@H](O)c1ccccc1`: the composite z-score is 0.25 in test [1]; -0.0197 in test [3]; -0.0753 in test [4]; 0.204 in [5]; 2.15 in test [6]; 0.35 in [7]. Moreover, the composite z-score was found to be 1.31 in test [8]; 0.524 in test [9]; 0.859 in test [10]; 2.02 in test [11]; 0.907 in test [12]; 1.07 in test [13]. Also, the composite z-score in test [14] came to 0.756; in test [15], 1.5; in test [16], 1.7; in test [18], 1.61; in test [19], 1.01. Also, in test [2], the composite Z-score is 0.0022 (inactive). Further, the z-score in [17] was 0.891; in test [20], -1.74 (inactive).
For the compound `CC(C)NC(=O)[C@@H]1c2ccccc2C(=O)N(Cc2cc(F)cc(C(F)(F)F)c2)[C@H]1c1ccc(CO)cc1`, the composite z-score was -0.448 in test [1]; -0.402 in test [3]; -0.111 in [4]; 0.741 in test [5]; 1.34 in test [6]; -0.126 in test [7]. The composite z-score in test [8] is -0.096; in [9] it was -0.556; in test [10] it was -0.94; in test [11], -0.905; in test [12], -0.194; in test [13], 0.434. The composite z-score was -1.41 in test [14]; -1.12 in test [15]; -0.612 in test [16]; -1.89 in test [18]; -1.21 in test [19]. Also, in [2], the composite Z-score was 0.115 (inactive). Further, the z-score in [17] is 2.84; in test [20] it was -0.758 (inactive).
